GFP signal change (wild-type ribosome), OD600 change and RFP signal change data for 40 molecules are collected here from PubChem BioAssay AID720706 (Broad Institute, 2013).

Hit rate of the full screen: of about 350,000 compounds, about 5,500 (1.6%) were called active.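 Rule for the calls: active = significant combined selectivity score with lowered wild-type GFP, culture density cut under 30%, mutant RFP and density less affected; inactive = any of these conditions unmet.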 The entries come from a sample that favours actives as a whole.

A short description of this experiment: reduced GFP signal of wild-type E. coli, primary screen, bacterial rRNA inhibitor project, GFP/RFP fluorescence, OD600, single point (AID 720706). To be noted: E. coli WT GFP vs humanized-ribosome RFP mutants, 24 h; GFP signal change (wild-type ribosome): stronger effect = lower value, DMSO median 0, no signal -100; OD600 change: measured here: OD600 growth, DMSO median 0, no signal -100; RFP signal change: measured here: RFP humanized mutant strains, DMSO median 0, no signal -100, concentration not given here.
`C[C@@H]1CN([C@H](C)CO)C(=O)Cc2cc(NS(=O)(=O)c3cn(C)cn3)ccc2O[C@@H]1CN(C)C(=O)Nc1ccccc1`: the GFP signal change (wild-type ribosome) was 6.08% (inactive), the OD600 change was found to be 7.32% and the RFP signal change was -1.29%.
For `Fc1cccc(Cl)c1CSc1ccc(-c2ccco2)nn1` the same measures were -21.1% (active), -7.59% and 0.773%.
On the same counts, the results for `CCOC(=O)c1c(CC(C)C)csc1/N=C/C1=C(O)CCCC1=O` are -13.2% (inactive), -8.82% and 21.8%.
For `CCCn1c(NC(=O)C23CC4CC(CC(O)(C4)C2)C3)nc2ccccc21` the same measures were -30.1% (inactive), -35.7% and 3.93%.
As to `COCCNC(=O)C[C@H]1C[C@H]2c3cc(NS(C)(=O)=O)ccc3O[C@H]2[C@H](CO)O1`, the GFP signal change (wild-type ribosome) is 3.03% (inactive), the OD600 change was -0.685% and the RFP signal change is -2.39%.
`Cc1ccc(S(=O)(=O)N(C)C[C@@H]2Oc3c(NS(=O)(=O)c4ccc(F)cc4)cccc3C(=O)N([C@@H](C)CO)C[C@H]2C)cc1`: the GFP signal change (wild-type ribosome) was -1.93% (inactive), the OD600 change came to 3.45% and the RFP signal change was 0.647%.
Consider `CCC(=O)Nc1ccc2c(c1)OC[C@@H](C)N(CC1CC1)C[C@H](C)[C@H](OC)CN(C)C2=O`, for which the GFP signal change (wild-type ribosome) is 1.22% (inactive), the OD600 change was found to be -0.6% and the RFP signal change was -0.045%.
For `O=C(c1ccncc1)N1CC(=O)N2[C@H](CO)[C@H](c3ccc(-c4ccccc4F)cc3)[C@@H]2C1` the same measures were 3.75% (inactive), -1.79% and -0.215%.
As for `COc1cc(/C=C/C(=O)N2CCc3ccccc3C2)cc(OC)c1OC`, the GFP signal change (wild-type ribosome) was -21.8% (active), the OD600 change was -16.9% and the RFP signal change was determined as 0.83%.
On the same counts, the results for `CO[C@@H](CN(C)S(=O)(=O)c1ccc(F)cc1)[C@H](C)CN(C(=O)Nc1ccccc1F)[C@@H](C)CO` are -3.35% (inactive), 0.819% and -3.65%.
As to `COc1ccc(Br)cc1CN1CCN(C(=O)c2cccc(OC)c2OC)CC1`, the GFP signal change (wild-type ribosome) was -28.2% (active), the OD600 change was -11.8% and the RFP signal change came out at 1.29%.
On the same counts, the results for `CN1C(=O)c2cc(NC(=O)c3ccccc3)ccc2OC[C@@H]2O[C@@H](CC(=O)NC3CCCC3)CC[C@H]21` are 0.592% (inactive), 4.01% and 0.386%.
On the same counts, the results for `O=C(C[C@H]1C=C[C@H](NC(=O)C2CCC2)[C@H](CO)O1)NCCCN1CCOCC1` are 1.78% (inactive), 4.36% and -0.385%.
For `COc1ccc(CCNC(=O)c2cc3sccc3n2C)cc1OC` the same measures were -23.3% (active), -13% and -7.3%.
As for `COC(=O)c1cc2c(N)c(C(=O)c3ccc(Cl)cc3)sc2nc1C(OC)OC`, the GFP signal change (wild-type ribosome) is 19.9% (inactive), the OD600 change was 8.88% and the RFP signal change came out at 2.24%.
For `COc1ccc(N(CC(=O)N2CCCCCC2)S(=O)(=O)c2ccccc2)cc1` the same measures were -1.75% (inactive), -4.39% and -2.53%.
For `Cc1ccc(S(=O)(=O)N2CCN(c3ccccc3)CC2)cc1C` the same measures were -16.3% (inactive), -15.2% and -8.46%.
For `COc1ccc(-n2cnnc2SCC(=O)Nc2cccc(S(N)(=O)=O)c2)cc1` the same measures were 5.58% (inactive), 7.26% and -1.5%.
In the case of `Cc1cc(C(=O)Nc2ccc3c(c2)C(=O)N(C)[C@@H]2CC[C@H](CC(=O)NC4CCCC4)O[C@@H]2CO3)no1`, the GFP signal change (wild-type ribosome) was 1.76% (inactive), the OD600 change was found to be 5.25% and the RFP signal change is 2.11%.
For `Cc1cccc(NC(=O)CCn2c(=O)oc3ccccc32)c1` the same measures were 3.5% (inactive), 2.74% and -1.45%.
For the molecule `C[C@@H]1CN([C@H](C)CO)C(=O)c2cc(-c3ccncc3)cnc2O[C@H]1CN(C)C`, the GFP signal change (wild-type ribosome) is -0.119% (inactive), the OD600 change stood at 3.91% and the RFP signal change came out at 0.159%.
For `CC(C)(C)C(c1nc2ccccc2[nH]1)n1c(Cc2csc3ccccc23)nc2ccccc21` (stereo not given) the same measures were -9.17% (inactive), -4.49% and 9.77%.
Take `COc1ccccc1N1CCN(Cc2ccc(OC)c3ccccc23)CC1`: the GFP signal change (wild-type ribosome) is -21.9% (active), the OD600 change is -8.32% and the RFP signal change is -3.95%.
On the same counts, the results for `COc1ccc(CN2CCCCN3[C@H](C2)[C@H](c2ccc(-c4ccc(OC)cc4)cc2)[C@@H]3CO)cc1` are 0.651% (inactive), 2.56% and 3.41%.
As to `O=C(NCC[C@H]1CC[C@@H](NC(=O)c2ccncc2)[C@@H](CO)O1)Nc1ccc(Cl)cc1`, the GFP signal change (wild-type ribosome) was -17.2% (inactive), the OD600 change is -25.9% and the RFP signal change was -0.789%.
With `COc1cc(/C=C/C(=O)OCC(=O)c2ccccc2)cc(OC)c1OC`, the GFP signal change (wild-type ribosome) is -32.8% (inactive), the OD600 change is -28.1% and the RFP signal change is -5.92%.
On the same counts, the results for `C[C@@H]1CCCCO[C@@H](CN(C)C(=O)Cc2ccccc2)[C@H](C)CN([C@H](C)CO)C(=O)c2cc(NC(=O)Cc3ccccc3)ccc2O1` are -4.58% (inactive), -13.8% and -0.346%.
Regarding `COc1ccc(NC(=O)N(C)C[C@@H]2OCCCC[C@@H](C)Oc3ccc(NS(=O)(=O)c4cn(C)cn4)cc3C(=O)N([C@@H](C)CO)C[C@H]2C)cc1`, the GFP signal change (wild-type ribosome) is -1.24% (inactive), the OD600 change was -4.49% and the RFP signal change was 0.792%.
As to `C=CCOC(=O)N1CCC2CC1c1cc(-c3ccc(OC)cc3)ccc12` (stereo not given), the GFP signal change (wild-type ribosome) is 3.93% (inactive), the OD600 change was 0.963% and the RFP signal change is -4.99%.
In the case of `C[C@H]1CN([C@@H](C)CO)C(=O)c2cccc(NC(=O)c3ccncc3)c2O[C@@H]1CN(C)C`, the GFP signal change (wild-type ribosome) is 2.69% (inactive), the OD600 change was 14.6% and the RFP signal change was -0.879%.
For `COc1cccc(S(=O)(=O)N2CC3(CCN(C)CC3)c3c(n(C)c4cc(OC)ccc34)[C@H]2CO)c1` the same measures were -0.483% (inactive), -1.36% and 0.12%.
For `O=C(O)c1ccc(N/N=C/c2cn(-c3ccccc3)nc2-c2cccs2)cc1` the same measures were -27.8% (active), -18.5% and -5.29%.
In the case of `CS(=O)(=O)N(CC(=O)N/N=C/c1ccccn1)c1ccc(Oc2ccccc2)cc1`, the GFP signal change (wild-type ribosome) was -25.9% (active), the OD600 change was -12.1% and the RFP signal change is -0.663%.
As to `O=[N+]([O-])c1ccccc1NCc1ccccc1Cl`, the GFP signal change (wild-type ribosome) was -29.2% (active), the OD600 change is -20.4% and the RFP signal change is -10.2%.
On the same counts, the results for `OCc1ccc(OCCCOc2cccc3cccnc23)cc1` are -10.7% (inactive), -8.81% and -4.97%.
On the same counts, the results for `C[C@H](CO)N1C[C@H](C)[C@H](CN(C)CC2CC2)OCCCC[C@H](C)Oc2ccc(NS(=O)(=O)c3cccs3)cc2C1=O` are -0.767% (inactive), -2.73% and -0.839%.
For `CC(C)NC(=O)N(C)C[C@H]1Oc2ccc(NS(C)(=O)=O)cc2C(=O)N(C)C[C@@H]1C` the same measures were 2.01% (inactive), 2.51% and -2.3%.
Take `COc1ccc(S(=O)(=O)N[C@H]2CC[C@H](CCn3cc(C(C)C)nn3)O[C@@H]2CO)cc1`: the GFP signal change (wild-type ribosome) is 3.72% (inactive), the OD600 change was 10.4% and the RFP signal change came out at 1.37%.
For `CCOC(=O)N1CCN(C(=O)c2cc3c(-c4ccc(Cl)cc4)nn(C)c3s2)CC1`, the GFP signal change (wild-type ribosome) was -22.9% (active), the OD600 change is -10.6% and the RFP signal change was -5.96%.
On the same counts, the results for `CC(=O)N(C)C[C@@H]1Oc2ccc(NC(=O)NC(C)C)cc2C(=O)N(C)C[C@H]1C` are 1.73% (inactive), -0.17% and -0.644%.
